Screens: PubChem BioAssay, National Center for Advancing Translational Sciences (NCATS)
Pf growth 48h – inhibits P. falciparum growth in the first generation, 48 h; Potency, µM (top dose mostly 28.7 µM), for inactives: at the highest dose activity change, negative = inhibition, hits mostly inhibitors; P. falciparum luciferase growth in erythrocytes, 48 h; 5.9% of 310,000 active; AID 504832; note: % is set by controls: 0 for no effect and ±100 for the full control effect
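In quantitative HTS format, infected erythrocytes bearing luciferase-reporter parasites were treated for a single generation at 37 C. Luminescence after adding detection reagent served as the growth measure.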
Sm TGR block – blocks Schistosoma mansoni thioredoxin glutathione reductase | Potency, µM (highest dose often 114 µM), inactives show at the highest dose activity change, negative = inhibition, usual class: inhibitors | purified TGR, DTNB reduction, TNB absorbance 405 nm | 3% of 360,000 active | AID 485364; note: % is set by controls: 0 for no effect and ±100 for the full control effect; nearly all actives have a fitted effect of over 60% in size
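Kinetic colorimetric format: TGR-catalysed, NADPH-driven DTNB reduction monitored via TNB absorbance. Enzyme dispensed at 20 nM; compound exposure 15 min at room temperature before reaction start.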
AMA1 RON2 block – disrupts binding of P. falciparum AMA1 to RON2; 0.2% of 360,000 active; AlphaScreen AMA1-biotinylated RON2 peptide binding; Potency, µM (highest dose often 58.2 µM), for inactives: top-dose activity change, negative = inhibition, most hits filed as inhibitors;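 note: 0% = vehicle wells and -100% = peptide control; nearly all actives have a fitted effect of over 45% in size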
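AMA1 (3D7) with his tag at 25 nM final met compounds first, then biotinylated RON2 peptide at 25 nM; detection used donor plus acceptor beads, 10 µg/mL apiece, read by AlphaScreen after 30 min at room temperature.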
NS1 inh – blocks influenza NS1 protein function; Potency, µM (top dose mostly 46.1 µM), without a hit: at the highest dose activity, positive = more growth; 0.4% of 270,000 active; AID 2326; calls by dose curve; note: actives are rising curves; nearly all actives have a fitted effect of over 50% in size
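Recovery from NS1-induced slow growth read by OD600 in budding yeast switched to galactose assay medium (pH 6.0, -URA) at 1:100 dilution. Compound 23 nl per well; the matching strain lacking NS1 serves as control.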
Pf growth 96h – P. falciparum growth inhibition at 96 hour, primary screen for plastid delayed-death inhibitors. P. falciparum luciferase reporter growth, 96 h. Potency, µM (series often up to 28.7 µM), without a hit: at the top dose activity change, negative = inhibition, most hits filed as inhibitors. 6.9% of 320,000 active. AID 504834; note: % is set by controls: 0 for no effect and ±100 for the full control effect
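Delayed-death screen, second-generation endpoint: infected erythrocytes, 2% hematocrit, 0.05% parasitemia final; 96 hours at 37 C, 5% CO2; luciferase detection reagent; luminescence decrease equals reduced growth.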
* = called active by the depositor; [ ] = another dose, or the depositor's remark. Sampled rows, rich in hits. Any-hit rate of the full collection: about 11%. Unless noted, calls come from the whole dose curve; as a rule, active = well fitted curve in the direction sought with a large enough effect; inconclusive = small, poorly fitted or top-dose-only effect, or another doubt; inactive = no such curve, though single readings can be large; an effect the other way counts as inactive or inconclusive. Potency is the fitted concentration of half-maximal effect.

How did CCC(=O)N1CCc2cc(Br)cc(S(=O)(=O)N3CCC(C(=O)N(CC)CC)CC3)c21 do in these assays?
Sm TGR block: 1%

How did Cc1nn(-c2ccccc2)c2c1P(=O)(O)/C(=C1\N(C)c3ccccc3C1(C)C)C=N2 do in these assays?
Pf growth 48h: 2.1µM*; Sm TGR block: 4%; AMA1 RON2 block: 1%; NS1 inh: inconclusive; Pf growth 96h: 8.3µM*

What do the screens show for `Cc1ccc(S(=O)(=O)Nn2c(O)c(C=C3N=c4ccccc4=N3)sc2=S)cc1`?
Pf growth 48h: inconclusive; Sm TGR block: 13µM*; AMA1 RON2 block: 25%; NS1 inh: 5%; Pf growth 96h: 41%

What do the screens show for `CCn1cc(C(=O)OCC(=O)Nc2cccc(Cl)c2C)c(=O)c2ccc(C)nc21`?
Sm TGR block: 8%

How did CC(NC(=O)c1ccco1)C(c1cccs1)N1CCN(c2ccc(F)cc2)CC1 (stereo unspecified) do in these assays?
Pf growth 48h: 7.4µM*; Sm TGR block: 2%; AMA1 RON2 block: -7%; NS1 inh: -41%

Results for CC(=O)Nc1ccc(NS(C)(=O)=O)cc1 ?
Sm TGR block: -10%; AMA1 RON2 block: 0%; NS1 inh: 0%; Pf growth 96h: 4.7µM*

What do the screens show for `COCCCNC(=O)Cn1nc(-c2ccc(C)cc2)ccc1=O`?
Pf growth 48h: 44%; Sm TGR block: -19%; AMA1 RON2 block: 1%; NS1 inh: -5%; Pf growth 96h: inconclusive

How did COc1ccc(/C=C2/Sc3ccc(C(=O)N4CCOCC4)cc3NC2=O)cc1OC do in these assays?
Pf growth 48h: inconclusive; Sm TGR block: 0%; AMA1 RON2 block: 17%; NS1 inh: 5%; Pf growth 96h: 15µM*

What do the screens show for `CC(=O)Nc1ccc(S(=O)(=O)Nc2cccc(-c3nc4cc(C)ccc4o3)c2)cc1`?
AMA1 RON2 block: -1%; NS1 inh: -34%

What do the screens show for `Cc1ccc(-c2csc3nc(CN(C)Cc4ccccc4)[nH]c(=O)c23)cc1`?
Pf growth 48h: 12µM*; Sm TGR block: -7%; AMA1 RON2 block: -10%; Pf growth 96h: 4.1µM*

Results for COc1cccc(CN2CCNC(=O)C2CC(=O)NCCn2ccc3ccccc32)c1OC (stereo unspecified) ?
Pf growth 48h: 12µM*; AMA1 RON2 block: 7%; NS1 inh: 10%; Pf growth 96h: inconclusive

What do the screens show for `CCN(CC)C(=O)c1cnn(-c2ccccc2)c1NC(=O)c1ccco1`?
Sm TGR block: -2%; AMA1 RON2 block: 0%; NS1 inh: -5%; Pf growth 96h: -10%

What do the screens show for `COC(=O)C[C@H]1C[C@H]2c3cc(NC(=O)Nc4ccc(C(F)(F)F)cc4)ccc3O[C@H]2[C@@H](CO)O1`?
AMA1 RON2 block: 0%

What do the screens show for `O=C1N=c2ccccc2=C1c1sc(=S)n(Cc2ccccc2Cl)c1O`?
Pf growth 48h: -1%; Sm TGR block: 1%; AMA1 RON2 block: 0%; NS1 inh: 4%; Pf growth 96h: 32%

How did Cc1nc2ccc([N+](=O)[O-])cc2[nH]1 do in these assays?
Pf growth 48h: -4%; Sm TGR block: 15%; AMA1 RON2 block: inconclusive; Pf growth 96h: 18%

What do the screens show for `CCOC(=O)N1CCN(S(=O)(=O)c2ccc(F)c(C(=O)Nc3cccc(Cl)c3C)c2)CC1`?
Pf growth 48h: 12µM*; Sm TGR block: 10%; AMA1 RON2 block: 0%; NS1 inh: -15%; Pf growth 96h: -17%

What do the screens show for `Cc1oc(-c2ccccc2F)nc1CS(=O)(=O)CC(=O)N1CCOCC1`?
Pf growth 48h: 5%; Sm TGR block: 45µM*; AMA1 RON2 block: 11%; NS1 inh: 8%; Pf growth 96h: 9.3µM*

What do the screens show for `CCOC(=O)[C@]12CCC=C1N(Cc1ccc(Cl)cc1Cl)C(=O)[C@H](CC(=O)NCC13CC4CC(CC(C4)C1)C3)C2`?
AMA1 RON2 block: -8%

What do the screens show for `COc1ccccc1C(=O)NCC(C)(C)CN=C1NS(=O)(=O)c2ccccc21`?
Pf growth 48h: -19%; Sm TGR block: 2%; AMA1 RON2 block: 8%; NS1 inh: 0%; Pf growth 96h: 49%

Results for O=C(O)CC1Oc2ccc(Cl)cc2NC1=O (stereo unspecified) ?
Pf growth 48h: 11%; Sm TGR block: -1%; AMA1 RON2 block: -3%; NS1 inh: -3%; Pf growth 96h: 5.2µM*

What do the screens show for `CNC(=O)c1ccc(-c2sc3nc(N4CCOCC4)c4c(c3c2N)CCCC4)o1`?
Pf growth 48h: 12µM*; Sm TGR block: -27%; AMA1 RON2 block: 12%; NS1 inh: 10%; Pf growth 96h: inconclusive

How did COc1cccc(Nc2nc(CC(C)=O)ns2)c1 do in these assays?
Pf growth 48h: 92%; Sm TGR block: -28%; AMA1 RON2 block: 19%; NS1 inh: -3%; Pf growth 96h: inconclusive

What do the screens show for `COc1cccc2c1C(=O)c1c(O)c3c(c(O)c1C2=O)C[C@@](O)(C(=O)CO)C[C@@H]3O[C@H]1C[C@H](N)[C@H](OC2CCCCO2)[C@H](C)O1` (stereo partly specified)?
Pf growth 48h: 3.8µM*; Pf growth 96h: 4.3µM*

What do the screens show for `Nc1nc(N)nc(-c2cccc(Cl)c2Cl)n1`?
Pf growth 48h: 8%; Sm TGR block: 3%; AMA1 RON2 block: 0%; Pf growth 96h: 82%

What do the screens show for `COc1ccc(Br)cc1CNC(=O)c1ccc(-n2c(C)cc3c2CCC(C)C3)cc1` (stereo unspecified)?
Sm TGR block: -25%

What do the screens show for `CCc1cccc(C)c1NC(=O)CCNC(=O)c1cccc(C)c1`?
Pf growth 48h: 7%; Sm TGR block: 7%; AMA1 RON2 block: -18%; NS1 inh: -8%; Pf growth 96h: 1%

How did Cc1ccccc1CNC(=O)Cn1nc(C)c2nn(-c3ccc(Cl)cc3)c(C)c2c1=O do in these assays?
Sm TGR block: -11%

Results for Cc1ccc([N+](=O)[O-])cc1N=C(c1cccc(Br)c1)N1CCOCC1 ?
Pf growth 48h: inconclusive; Sm TGR block: -19%; AMA1 RON2 block: inconclusive; NS1 inh: -5%; Pf growth 96h: 13µM*

Results for Cc1cc(C)c2c(c1)NC(=O)C2(O)c1c[nH]c2ccccc12 (stereo unspecified) ?
Sm TGR block: 0%

How did CCOC(=O)c1cc(-c2ccccc2)nc2nc(N(CC)CC)sc12 do in these assays?
Pf growth 48h: 9.3µM*; Sm TGR block: -6%; AMA1 RON2 block: 97%; NS1 inh: 18%; Pf growth 96h: 12µM*

Results for C/C(=N/NC(=O)CNC(=O)c1ccccn1)c1cccc([N+](=O)[O-])c1 ?
Pf growth 48h: 13%; Sm TGR block: 20µM*; AMA1 RON2 block: 82%; NS1 inh: 9%; Pf growth 96h: 20%
